Test results published in ChEMBL document CHEMBL2218924, “A broad activity screen in support of a chemogenomic map for kinase signalling research and drug discovery” (Biochem J, 2013).

Columns and labels:
[1] = biological target: Death-associated protein kinase 1 (Homo sapiens) (UniProt P53355); conditions: at 10 µM
[2] = biological target: Death-associated protein kinase 2 (Homo sapiens) (UniProt Q9UIK4); conditions: at 1 µM
[3] = biological target: Death-associated protein kinase 2 (Homo sapiens) (UniProt Q9UIK4); conditions: at 10 µM
[4] = biological target: T1, Serine/threonine-protein kinase DCLK2 (Homo sapiens) (UniProt Q8N568); conditions: at 1 µM
T1 sequence (whole entry): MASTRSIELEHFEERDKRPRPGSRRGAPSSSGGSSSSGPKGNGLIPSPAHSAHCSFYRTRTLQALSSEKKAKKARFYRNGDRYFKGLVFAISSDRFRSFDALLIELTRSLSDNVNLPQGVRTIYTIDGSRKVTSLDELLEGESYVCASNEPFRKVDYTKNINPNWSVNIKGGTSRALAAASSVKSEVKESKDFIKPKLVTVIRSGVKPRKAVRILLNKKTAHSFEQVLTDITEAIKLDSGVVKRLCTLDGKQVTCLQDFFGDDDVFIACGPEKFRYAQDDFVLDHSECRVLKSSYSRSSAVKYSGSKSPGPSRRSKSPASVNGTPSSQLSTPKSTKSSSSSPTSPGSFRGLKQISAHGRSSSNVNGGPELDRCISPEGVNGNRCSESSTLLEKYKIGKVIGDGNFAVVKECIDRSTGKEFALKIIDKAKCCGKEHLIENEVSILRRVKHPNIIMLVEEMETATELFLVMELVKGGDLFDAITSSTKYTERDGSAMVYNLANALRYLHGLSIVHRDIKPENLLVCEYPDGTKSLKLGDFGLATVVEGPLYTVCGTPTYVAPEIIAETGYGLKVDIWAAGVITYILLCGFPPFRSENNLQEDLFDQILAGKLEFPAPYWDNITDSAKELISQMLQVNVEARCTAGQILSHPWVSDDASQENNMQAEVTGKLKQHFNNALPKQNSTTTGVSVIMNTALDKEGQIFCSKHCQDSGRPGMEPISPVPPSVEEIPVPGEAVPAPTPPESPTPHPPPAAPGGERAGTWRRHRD

[5] = biological target: T1, Serine/threonine-protein kinase DCLK2 (Homo sapiens); conditions: at 10 µM
[6] = biological target: T2, Discoidin domain-containing receptor 2 (Homo sapiens) (UniProt Q16832); conditions: at 1 µM
T2 sequence (whole entry): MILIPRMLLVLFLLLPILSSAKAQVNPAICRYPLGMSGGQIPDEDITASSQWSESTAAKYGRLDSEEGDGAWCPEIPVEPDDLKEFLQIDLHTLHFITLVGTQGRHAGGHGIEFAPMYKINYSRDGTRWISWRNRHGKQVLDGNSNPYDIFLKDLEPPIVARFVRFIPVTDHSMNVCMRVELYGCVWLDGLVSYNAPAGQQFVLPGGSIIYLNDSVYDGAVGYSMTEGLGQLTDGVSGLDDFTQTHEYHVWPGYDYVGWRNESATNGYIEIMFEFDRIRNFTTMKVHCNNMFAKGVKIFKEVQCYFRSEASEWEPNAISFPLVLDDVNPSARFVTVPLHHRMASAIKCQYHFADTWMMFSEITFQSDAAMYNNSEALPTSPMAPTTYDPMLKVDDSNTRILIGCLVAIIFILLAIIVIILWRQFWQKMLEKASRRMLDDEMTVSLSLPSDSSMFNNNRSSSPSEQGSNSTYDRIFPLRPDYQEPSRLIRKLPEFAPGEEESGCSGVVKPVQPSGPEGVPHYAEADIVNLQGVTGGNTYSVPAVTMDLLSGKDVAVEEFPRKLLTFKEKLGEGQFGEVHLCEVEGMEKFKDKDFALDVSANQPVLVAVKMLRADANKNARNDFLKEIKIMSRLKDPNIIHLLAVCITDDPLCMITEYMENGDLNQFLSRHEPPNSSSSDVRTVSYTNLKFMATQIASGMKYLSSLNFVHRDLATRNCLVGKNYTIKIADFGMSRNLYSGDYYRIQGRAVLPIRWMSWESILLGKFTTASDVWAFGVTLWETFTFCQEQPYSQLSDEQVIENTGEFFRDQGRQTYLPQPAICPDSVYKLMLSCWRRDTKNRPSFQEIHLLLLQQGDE

[7] = biological target: T2, Discoidin domain-containing receptor 2 (Homo sapiens); conditions: at 10 µM
[8] = biological target: T3, Myotonin-protein kinase (Homo sapiens) (UniProt Q09013); conditions: at 1 µM
T3 sequence (whole entry): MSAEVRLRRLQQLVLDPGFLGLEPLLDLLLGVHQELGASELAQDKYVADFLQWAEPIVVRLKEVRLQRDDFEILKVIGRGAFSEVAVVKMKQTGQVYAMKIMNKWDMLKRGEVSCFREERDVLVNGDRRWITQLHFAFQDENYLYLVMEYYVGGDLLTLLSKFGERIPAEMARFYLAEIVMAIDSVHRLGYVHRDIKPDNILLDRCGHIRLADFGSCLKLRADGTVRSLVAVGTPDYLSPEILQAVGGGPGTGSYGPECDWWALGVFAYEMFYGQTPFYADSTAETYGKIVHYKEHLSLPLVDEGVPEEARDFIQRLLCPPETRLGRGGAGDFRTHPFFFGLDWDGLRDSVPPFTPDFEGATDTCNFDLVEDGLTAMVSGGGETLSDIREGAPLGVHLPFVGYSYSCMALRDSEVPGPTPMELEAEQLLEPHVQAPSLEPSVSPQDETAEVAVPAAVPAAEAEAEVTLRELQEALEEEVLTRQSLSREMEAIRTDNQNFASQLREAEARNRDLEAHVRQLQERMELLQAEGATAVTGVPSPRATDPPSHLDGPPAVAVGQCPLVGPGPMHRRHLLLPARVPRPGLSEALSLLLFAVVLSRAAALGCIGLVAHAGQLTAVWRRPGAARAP

[9] = biological target: T3, Myotonin-protein kinase (Homo sapiens); conditions: at 10 µM
[10] = biological target: T4, Serine/threonine-protein kinase 17A (Homo sapiens) (UniProt Q9UEE5); conditions: at 1 µM
T4 sequence (whole entry): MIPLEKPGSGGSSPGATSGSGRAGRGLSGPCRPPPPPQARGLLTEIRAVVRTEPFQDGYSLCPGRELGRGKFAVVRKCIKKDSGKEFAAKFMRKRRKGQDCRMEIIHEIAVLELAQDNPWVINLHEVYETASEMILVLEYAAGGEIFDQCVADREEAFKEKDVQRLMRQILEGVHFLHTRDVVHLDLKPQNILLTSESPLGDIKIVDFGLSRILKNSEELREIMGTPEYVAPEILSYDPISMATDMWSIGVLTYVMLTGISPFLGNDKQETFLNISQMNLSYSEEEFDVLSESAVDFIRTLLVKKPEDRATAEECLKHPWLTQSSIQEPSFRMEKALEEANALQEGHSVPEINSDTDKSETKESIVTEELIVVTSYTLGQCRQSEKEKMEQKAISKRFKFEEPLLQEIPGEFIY

Death-associated protein kinase 2 (Homo sapiens), sequence (Q9UIK4 whole entry, looked up): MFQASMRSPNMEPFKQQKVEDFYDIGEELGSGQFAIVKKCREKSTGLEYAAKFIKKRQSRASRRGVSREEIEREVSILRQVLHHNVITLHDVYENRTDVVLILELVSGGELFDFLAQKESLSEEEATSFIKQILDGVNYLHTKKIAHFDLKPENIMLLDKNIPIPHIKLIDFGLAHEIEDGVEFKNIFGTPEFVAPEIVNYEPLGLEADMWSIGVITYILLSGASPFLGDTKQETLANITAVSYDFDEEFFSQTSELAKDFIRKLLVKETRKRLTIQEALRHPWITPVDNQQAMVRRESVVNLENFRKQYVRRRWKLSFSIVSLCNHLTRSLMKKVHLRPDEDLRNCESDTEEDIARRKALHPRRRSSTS
Death-associated protein kinase 1 (Homo sapiens), sequence (P53355 whole entry, looked up): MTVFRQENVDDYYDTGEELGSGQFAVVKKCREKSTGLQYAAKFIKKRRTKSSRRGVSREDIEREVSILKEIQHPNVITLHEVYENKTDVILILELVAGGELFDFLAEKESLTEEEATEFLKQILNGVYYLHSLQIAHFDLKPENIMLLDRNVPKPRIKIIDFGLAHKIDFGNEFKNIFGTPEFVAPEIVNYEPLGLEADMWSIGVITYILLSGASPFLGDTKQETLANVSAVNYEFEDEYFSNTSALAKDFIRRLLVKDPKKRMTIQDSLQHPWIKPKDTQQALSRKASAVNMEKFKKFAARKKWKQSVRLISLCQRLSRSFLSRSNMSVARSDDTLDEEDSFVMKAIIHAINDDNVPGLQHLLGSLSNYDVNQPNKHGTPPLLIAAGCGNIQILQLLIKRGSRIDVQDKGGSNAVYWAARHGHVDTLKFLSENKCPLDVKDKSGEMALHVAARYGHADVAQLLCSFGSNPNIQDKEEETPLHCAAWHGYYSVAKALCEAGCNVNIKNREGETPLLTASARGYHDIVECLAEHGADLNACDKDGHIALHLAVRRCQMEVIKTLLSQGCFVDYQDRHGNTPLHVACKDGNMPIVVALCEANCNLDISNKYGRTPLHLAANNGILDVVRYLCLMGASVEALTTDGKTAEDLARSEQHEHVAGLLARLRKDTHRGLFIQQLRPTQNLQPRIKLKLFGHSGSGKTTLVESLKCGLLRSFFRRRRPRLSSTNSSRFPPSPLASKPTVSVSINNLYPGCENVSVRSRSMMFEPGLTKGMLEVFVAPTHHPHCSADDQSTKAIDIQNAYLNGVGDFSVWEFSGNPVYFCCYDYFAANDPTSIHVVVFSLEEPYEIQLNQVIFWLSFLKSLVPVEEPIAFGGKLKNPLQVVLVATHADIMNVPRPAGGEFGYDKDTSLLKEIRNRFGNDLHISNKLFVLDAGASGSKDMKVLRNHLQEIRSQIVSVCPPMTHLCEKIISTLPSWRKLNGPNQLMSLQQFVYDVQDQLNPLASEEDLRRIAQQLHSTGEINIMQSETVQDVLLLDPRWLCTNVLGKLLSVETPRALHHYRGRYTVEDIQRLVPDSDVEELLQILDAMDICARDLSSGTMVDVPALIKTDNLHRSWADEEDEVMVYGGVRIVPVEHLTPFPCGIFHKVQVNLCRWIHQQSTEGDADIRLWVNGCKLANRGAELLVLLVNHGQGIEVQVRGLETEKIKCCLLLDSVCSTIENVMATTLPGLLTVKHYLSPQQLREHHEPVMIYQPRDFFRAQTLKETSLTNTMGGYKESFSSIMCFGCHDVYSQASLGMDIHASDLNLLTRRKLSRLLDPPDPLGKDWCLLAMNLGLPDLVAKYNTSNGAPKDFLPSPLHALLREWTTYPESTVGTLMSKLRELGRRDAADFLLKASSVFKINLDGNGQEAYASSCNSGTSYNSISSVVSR

Compound | residual activity [1] [%] | residual activity [2] [%] | residual activity [3] [%] | residual activity [4] [%] | residual activity [5] [%] | residual activity [6] [%] | residual activity [7] [%] | residual activity [8] [%] | residual activity [9] [%] | residual activity [10] [%]
O=C(Nc1cccc(Nc2nccc(Nc3cccc(C(F)(F)F)c3)n2)c1)C1CC1 | 60 | 93 | 68 | 82 | 102 | 79 | 30 | 72 | 125 | 73
Oc1n[nH]c2nnc(-c3c(-c4ccccc4)nn4ccccc34)cc12 | 39 | 62 | 43 | 85 | 92 | 92 | 95 | 69 | 83 | 78
CO[C@H]1C[C@@H]2CC[C@@H](C)[C@@](O)(O2)C(=O)C(=O)N2CCCC[C@H]2C(=O)O[C@H]([C@H](C)C[C@@H]2CC[C@@H](O)[C@H](OC)C2)CC(=O)[C@H](C)/C=C(\C)[C@@H](O)[C@@H](OC)C(=O)[C@H](C)C[C@H](C)/C=C/C=C/C=C/1C | 108 | 93 | 110 | 137 | 360 | 115 | 110 | 145 | 139 | 113
Oc1ccc(-c2nc(-c3ccc(F)cc3)c(-c3ccncc3)[nH]2)cc1 | 76 | 110 | 97 | 113 | 76 | 69 | 20 | 112 | 88 | 
O=C1NC(=O)c2cc(Nc3ccc(F)cc3)c(Nc3ccc(F)cc3)cc21 | 76 | 77 | 84 | 76 | 89 | 92 | 51 | 125 | 129 | 105
Cn1cnc2cc3c(Nc4cccc(Br)c4)ncnc3cc21 | 99 | 96 | 113 | 102 | 110 | 75 | 60 | 112 | 111 | 64
CC(C)n1cnc2c(NCc3ccccc3)nc(NCCCO)nc21 | 82 | 101 | 92 | 100 | 102 | 87 | 91 | 94 | 87 | 107
O=C1NC(=O)/C(=C\c2ccc3nccnc3c2)S1 | 78 | 68 | 27 | 73 | 71 | 109 | 101 | 114 | 122 | 63
CCN(CC)CCCCN1c2ccccc2Oc2ccc(Cl)cc21 | 99 | 111 | 109 | 96 | 104 | 115 | 90 | 120 | 136 | 124
O=C(O)c1ccc2c3c1cccc3c(=O)n1c3ccccc3nc21 | 47 | 31 | 1 | 117 | 68 | 99 | 101 | 92 | 83 | 42
O=C1NC(=O)c2c1c1c3ccccc3[nH]c1c1[nH]c3cc(Br)ccc3c21 | 92 | 98 | 71 | 83 | 96 | 101 | 98 | 115 | 97 | 67
COc1cc2ncnc(N3CCN(C(=O)Nc4ccc(Oc5ccccc5)cc4)CC3)c2cc1OC | 102 | 93 | 112 | 98 | 242 | 106 | 117 | 115 | 142 | 120
COc1ccc(S(=O)(=O)N(CCO)c2ccccc2CN(C)C/C=C/c2ccc(Cl)cc2)cc1 | 65 | 100 | 87 | 91 | 107 | 97 | 97 | 99 | 89 | 95
CO[C@H]1[C@@H](OC)C[C@H](C)[C@@H](OC)C2=CC(=O)C=C(NC(=O)/C(C)=C/C=C/[C@H](OC)[C@@H](OC(N)=O)/C(C)=C/[C@@H]1C)C2=O | 78 | 104 | 114 | 89 | 75 | 98 | 99 | 147 | 127 | 86
Cc1ccc(NC2=CC(=O)c3sc(C)nc3C2=O)cc1 | 89 | 99 | 94 | 118 | 93 | 94 | 101 | 121 | 91 | 109
Ic1cccc(CSc2nnc(-c3ccncc3)o2)c1 | 76 | 96 | 100 | 100 | 97 | 86 | 82 | 82 | 81 | 100

Compound | residual activity [1] [%] | residual activity [2] [%] | residual activity [3] [%] | residual activity [4] [%] | residual activity [5] [%] | residual activity [6] [%] | residual activity [7] [%] | residual activity [8] [%] | residual activity [9] [%] | residual activity [10] [%]
N#C/C(=C(\N)Sc1ccc(N)cc1)c1ccccc1C(F)(F)F | 78 | 98 | 103 | 102 | 99 | 91 | 108 | 95 | 85 | 96
O=Nc1c(-c2c(O)[nH]c3ccccc23)[nH]c2ccccc12 | 67 | 73 | 23 | 119 | 74 | 94 | 87 | 109 | 83 | 6
Cn1cc(/C=C2\C(=O)Nc3ccc(S(N)(=O)=O)cc32)c2ccccc21 | 85 | 92 | 94 | 97 | 77 | 94 | 99 | 80 | 120 | 22
Cn1nc2c3c(cccc31)C(=O)c1ccccc1-2 | 77 | 93 | 76 | 75 | 89 | 100 | 104 | 127 | 84 | 50
Cc1nc2cc3nc(-c4cccs4)cnc3cc2n1C | 86 | 105 | 108 | 115 | 108 | 111 | 93 | 113 | 117 | 64
CC(C)n1cnc2/c(=N/c3cccc(Cl)c3)nc(NCCO)[nH]c21 | 94 | 104 | 98 | 103 | 94 | 94 | 93 | 124 | 74 | 
Nc1n[nH]c2nnc(-c3c(-c4ccccc4)nn4ccccc34)cc12 | 88 | 95 | 99 | 128 | 75 | 94 | 74 | 92 | 75 | 83
CC#CC(=O)Nc1cc2c(Nc3ccc(F)c(Cl)c3)ncnc2cn1 | 90 | 88 | 104 | 77 | 96 | 96 | 93 | 113 | 115 | 105
CCOc1cc2ncnc(Nc3cccc(Br)c3)c2cc1OCC | 85 | 105 | 102 | 84 | 66 | 93 | 66 | 109 | 135 | 113
O=C1Nc2ccccc2/C1=C1/Nc2ccccc2/C1=N\OCCC(O)CO (stereo not drawn) | 43 | 49 | 12 | 99 | 35 | 76 | 46 | 115 | 69 | 5
Oc1ccc(Nc2nc(-c3ccc(Cl)cc3)cs2)cc1 | 107 | 101 | 107 | 123 | 179 | 97 | 104 | 100 | 98 | 119
COc1ccc(OC)c2c(=S)c3ccccc3[nH]c12 | 93 | 106 | 95 | 101 | 67 | 99 | 103 | 120 | 87 | 94
Nc1ccc2ncnc(NCCc3ccc(Oc4ccccc4)cc3)c2c1 | 75 | 105 | 100 | 110 | 87 | 91 | 90 | 98 | 86 | 62
CN(C)c1ccc(/C=C2\C(=O)Nc3ccccc32)cc1 | 80 | 102 | 88 | 88 | 101 | 104 | 99 | 111 | 130 | 25
CC(=O)O/N=C1\C(=C2\C(=O)Nc3cc(Br)ccc32)Nc2ccccc21 | 84 | 86 | 65 | 107 | 94 | 91 | 71 | 106 | 89 | 63
O=C1Nc2cc(Br)ccc2/C1=C1/Nc2ccccc2/C1=N\O | 46 | 50 | 26 | 89 | 76 | 74 | 37 | 110 | 84 | 8
